# Measurements from PubChem BioAssay (NCATS).
# Values joined by “and” are separate entries in the source; they are usually repeats but may differ in a detail not shown here. Equal entries are not always repeated. Records with an inconclusive call do not appear. Some compounds were tested as several samples or in several runs, with calls that do not always agree. Active and inactive are the calls of the source. Unless noted, calls come from the whole dose curve; as a rule, active = well fitted curve in the direction sought with a large enough effect; inconclusive = small, poorly fitted or top-dose-only effect, or another doubt; inactive = no such curve, though single readings can be large; an effect the other way counts as inactive or inconclusive.
# Test system: not listed separately
# Test: Counterscreen qHTS for small molecule stabilizers of the endoplasmic reticulum resident proteome: GLuc-NoTag assay (AID 1508627); note: potency is the fitted concentration of half-maximal effect;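 for activity change, negative = inhibition: SH-SY5Y cells given compound then 100 nM thapsigargin to empty ER calcium; 0% = thapsigargin alone and -100% = DMSO vehicle control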
# Conditions: Gaussia luciferase NoTag secretion counterscreen, luminescence, thapsigargin 100 nM for final 4 h; series mostly up to 76.4 µM; activity change, negative = inhibition: at the top concentration
# Method in brief: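 Counterscreen line: SH-SY5Y-GLuc-NoTag cells, treated with compound 19 hr before a 4 hr, 100 nM thapsigargin calcium depletion. Secreted Gaussia luciferase in the medium was measured by luminescence after coelenterazine was added (0.07x final), with cells unlysed.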
Structure (SMILES),"activity change, negative = inhibition",Potency
CCCCCCCC/C=C\CCCCCCCC(=O)NCCO,21.2% (inactive),–
N#C/C(=C\c1ccc(O)c(O)c1)C(=O)c1ccc(O)c(O)c1,37% (inactive),–
Cn1cc(C2=C(c3ccc(Cl)cc3Cl)C(=O)NC2=O)c2ccccc21,–,0.447 µM (active)
O=C(/C=C/c1ccc(O)c(O)c1)OCCc1ccccc1,-25.1% [at 104 µM] (inactive),–
NC(=S)c1ccc[n+]([C@@H]2O[C@@H](COP(=O)([O-])OP(=O)(O)OC[C@H]3O[C@@H](n4cnc5c(N)ncnc54)[C@H](OP(=O)(O)O)[C@@H]3O)C(O)C2O)c1 (some centres not stated),31.3% (inactive),–
CCCN(CC1CC1)c1nc(C)nc(Nc2c(Cl)cc(Cl)cc2Cl)c1Cl,-9.69% (inactive),–

# Test system: not listed separately
# Test: Confirmatory qHTS for small molecule stabilizers of the endoplasmic reticulum resident proteome: Secreted ER Calcium Modulated Protein (SERCaMP) assay (AID 1508628); note: nearly all actives have a fitted effect of over 40% in size; note: potency is the fitted concentration of half-maximal effect; for activity change, negative = decrease: % is set by controls: 0 for no effect and ±100 for the full control effect
# Conditions: SERCaMP secreted luciferase ER calcium/proteostasis reporter; series mostly up to 76.3 µM; activity change, negative = decrease: at the top concentration
# Method in brief: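 GLuc-SERCaMP-expressing SH-SY5Y cells, pretreated 16 h with compound, are challenged with thapsigargin to empty ER calcium stores; after 4 h, coelenterazine is added directly to the medium and luminescence is imaged.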
Structure (SMILES),Potency,"activity change, negative = decrease"
CCCCCCCC/C=C\CCCCCCCC(=O)NCCO,inactive,–
Cn1cc(C2=C(c3ccc(Cl)cc3Cl)C(=O)NC2=O)c2ccccc21,39.8 µM (active),–
Oc1cc2c(cc1O)CN(C(=S)NCCc1ccc(Cl)cc1)CCC2,15.8 µM (active),–
O=C(/C=C/c1ccc(O)c(O)c1)OCCc1ccccc1,inactive and 4.47 µM (active),–
NC(=S)c1ccc[n+]([C@@H]2O[C@@H](COP(=O)([O-])OP(=O)(O)OC[C@H]3O[C@@H](n4cnc5c(N)ncnc54)[C@H](OP(=O)(O)O)[C@@H]3O)C(O)C2O)c1 (some centres not stated),–,-14.1% (inactive)
CCCN(CC1CC1)c1nc(C)nc(Nc2c(Cl)cc(Cl)cc2Cl)c1Cl,–,5.21% (inactive)

# Test system: not listed separately
# Test: Primary qHTS for small molecule stabilizers of the endoplasmic reticulum resident proteome: Secreted ER Calcium Modulated Protein (SERCaMP) assay (AID 1508630); note: % is set by controls: 0 for no effect and ±100 for the full control effect
# Conditions: SH-SY5Y GLuc-SERCaMP (Gaussia luciferase released on ER calcium loss) secretion, thapsigargin, luminescence; series mostly up to 38.4 µM; activity change, negative = inhibition: at the top concentration
# Method in brief: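 The SH-SY5Y reporter protocol was run at 3 concentrations up to 38.3 uM (primary) or 11 concentrations (follow-up): 16 h compound, 100 nM thapsigargin for 4 h, then extracellular luciferase luminescence.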
Structure (SMILES),Potency,"activity change, negative = inhibition"
Clc1ccc(N2CCN(Cc3c[nH]c4ncccc34)CC2)cc1,inactive,–
NC(=O)C(=O)O,–,-19.1% (inactive)
O=Nc1ccc2oc(=O)ccc2c1,–,-28.3% (inactive)
O=C(O)c1cc(=O)c2c(Cl)cc(Cl)cc2[nH]1,–,-16.7% (inactive)
CN(C)c1ccc(/C=C2\C(=O)Nc3ccccc32)cc1,–,-19.4% (inactive)
COc1ccc(NC(=O)/C=C/c2ccc(Cl)cc2)cc1,–,1.63% (inactive)
CO/N=C(\C(=O)N[C@@H]1C(=O)N2C(C(=O)O)=C(COC(C)=O)CS[C@H]12)c1csc(N)n1,–,-20.7% (inactive)
O=C(O)CC1CCCc2ccccc2C1O (configuration not stated),–,-18.7% (inactive)
Cn1cc(C2=C(c3ccc(Cl)cc3Cl)C(=O)NC2=O)c2ccccc21,–,-1.54% (inactive)
C[N+](C)(C)CCOP(=O)(O)OP(=O)([O-])OC[C@H]1O[C@@H](n2ccc(N)nc2=O)[C@H](O)[C@@H]1O,–,-3.35% (inactive)
Clc1ccc(N2CCN(Cc3cc4ccccn4n3)CC2)cc1,–,-20.3% (inactive)
COc1cc(OC)c(/C=C2/C(=O)Nc3ccccc32)c(OC)c1,–,51% (inactive)
CCC1C(=O)OCC1Cc1cncn1C (configuration not stated),inactive,–
NCC1OC(O[C@H]2[C@H](O)[C@@H](OC3C(O)C(N)CC(N)C3OC3OC(CO)C(O)C(O)C3N)O[C@@H]2CO)C(N)C(O)C1O (some centres not stated),–,-29% (inactive)
CN1CCc2cccc3c2C1Cc1ccc(O)c(O)c1-3 (configuration not stated),–,-3.2% (inactive)
NC[C@H]1O[C@@H](n2cnc3c(N)ncnc32)[C@H](O)[C@@H]1O,–,32.2% (inactive)
CN1CC(=O)N/C1=N/C(=O)Nc1cccc(Cl)c1,–,-37.1% (inactive)
COc1cccc(OC)c1OCCNCC1COc2ccccc2O1 (configuration not stated),inactive,–
CN(C)C(N)=NCCC[C@H](N)C(=O)O,–,-28% (inactive)
CCCN(CC1CC1)c1nc(C)nc(Nc2c(Cl)cc(Cl)cc2Cl)c1Cl,inactive,–
CSc1ccccc1N1CCN(CCCCCC(=O)NC2CCCc3ccccc32)CC1 (configuration not stated),–,-28.8% (inactive)
Cc1cc(NC(=O)Nc2ccc3c(ccn3C)c2)sn1,inactive,–
Nc1nc(Cl)nc2c1ncn2[C@@H]1O[C@H](CO)[C@@H](O)[C@H]1O,inactive,–

# Molecular target: Cytochrome P450 2C9 (Homo sapiens) (UniProt P11712)
# Sequence (P11712 whole entry, looked up): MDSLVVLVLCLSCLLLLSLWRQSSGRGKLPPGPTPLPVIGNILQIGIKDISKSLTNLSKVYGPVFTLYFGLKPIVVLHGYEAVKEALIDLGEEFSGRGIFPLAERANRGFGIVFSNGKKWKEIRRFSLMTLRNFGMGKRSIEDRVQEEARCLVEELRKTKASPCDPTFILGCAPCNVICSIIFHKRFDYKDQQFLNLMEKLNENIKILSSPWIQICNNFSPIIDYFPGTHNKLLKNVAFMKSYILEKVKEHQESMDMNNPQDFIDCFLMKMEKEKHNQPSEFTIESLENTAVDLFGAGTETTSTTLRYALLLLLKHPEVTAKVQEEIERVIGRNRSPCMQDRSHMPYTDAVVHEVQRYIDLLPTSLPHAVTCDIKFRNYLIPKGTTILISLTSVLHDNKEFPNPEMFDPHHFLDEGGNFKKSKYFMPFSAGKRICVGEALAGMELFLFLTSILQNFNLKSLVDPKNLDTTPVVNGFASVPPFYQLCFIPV
# Test: Cytochrome P450 family 2 subfamily C member 9 (CYP2C9) small molecule antagonists: luciferase biochemical (cell-free) qHTS assay (AID 1645842; active = well fitted curve in the direction sought with a large enough effect in the repeat runs; an effect the other way counts as inactive or inconclusive; note: % is set by controls: 0 for no effect and ±100 for the full control effect; nearly all actives have a fitted effect of over 55% in size)
# Conditions: P450-Glo CYP2C9 enzyme assay, luciferin luminescence; series mostly up to 57.4 µM; activity change, negative = inhibition: at the top concentration
# Method in brief: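 P450-Glo CYP2C9 system: proluciferin substrate with enzyme in mix containing 0.4% BSA, 10 min at room temperature, then NADPH regeneration solution added and incubated 1 h at 37C. Detection reagent stopped reaction; luminescence read after 20 min as RLU.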
row,Structure (SMILES),"activity change, negative = inhibition"
1,CO/N=C(\C(=O)N[C@@H]1C(=O)N2C(C(=O)O)=C(COC(C)=O)CS[C@H]12)c1csc(N)n1,6.3% (inactive)
2,CCC1C(=O)OCC1Cc1cncn1C (configuration not stated),5.14% (inactive)
3,CN1CC(=O)N/C1=N/C(=O)Nc1cccc(Cl)c1,-5.77% (inactive)

# Molecular target: Papain (Carica papaya) (UniProt P00784)
# Sequence (P00784 whole entry, looked up): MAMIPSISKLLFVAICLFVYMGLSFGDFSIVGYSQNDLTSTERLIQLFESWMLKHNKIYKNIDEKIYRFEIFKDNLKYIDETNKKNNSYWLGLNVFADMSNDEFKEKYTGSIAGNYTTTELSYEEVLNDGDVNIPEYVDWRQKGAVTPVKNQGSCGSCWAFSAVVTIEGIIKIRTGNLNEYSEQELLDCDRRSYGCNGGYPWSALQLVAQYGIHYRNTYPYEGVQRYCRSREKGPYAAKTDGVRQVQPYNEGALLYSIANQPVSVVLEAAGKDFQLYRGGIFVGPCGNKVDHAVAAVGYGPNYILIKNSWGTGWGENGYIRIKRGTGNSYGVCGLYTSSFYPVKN
# Test: Primary qHTS assay for inhibitors of the protease papain (AID 1645873);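 note: papain turnover of Z-FR-AMC read as the AMC fluorescence gain over 10 min; % is set by controls: 0 for no effect and ±100 for the full control effect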
# Conditions: papain Z-FR-AMC cleavage, AMC fluorescence; series mostly up to 49.8 µM; activity change, negative = inhibition: at the top concentration
Structure (SMILES),"activity change, negative = inhibition",Potency
CCCCCCCC/C=C\CCCCCCCC(=O)NCCO,6.21% (inactive),–
Clc1ccc(N2CCN(Cc3c[nH]c4ncccc34)CC2)cc1,13.4% (inactive),–
NC(=O)C(=O)O,1.17% (inactive),–
O=Nc1ccc2oc(=O)ccc2c1,-0.45% (inactive),–
O=C(O)c1cc(=O)c2c(Cl)cc(Cl)cc2[nH]1,-3.51% (inactive),–
CN(C)c1ccc(/C=C2\C(=O)Nc3ccccc32)cc1,5.31% (inactive),–
COc1ccc(NC(=O)/C=C/c2ccc(Cl)cc2)cc1,-3.33% (inactive),–
CO/N=C(\C(=O)N[C@@H]1C(=O)N2C(C(=O)O)=C(COC(C)=O)CS[C@H]12)c1csc(N)n1,-8.73% (inactive),–
O=C(O)CC1CCCc2ccccc2C1O (configuration not stated),2.25% (inactive),–
Cn1cc(C2=C(c3ccc(Cl)cc3Cl)C(=O)NC2=O)c2ccccc21,38.1% (inactive),–
C[N+](C)(C)CCOP(=O)(O)OP(=O)([O-])OC[C@H]1O[C@@H](n2ccc(N)nc2=O)[C@H](O)[C@@H]1O,13.1% (inactive),–
Clc1ccc(N2CCN(Cc3cc4ccccn4n3)CC2)cc1,1.53% (inactive),–
CCC1C(=O)OCC1Cc1cncn1C (configuration not stated),–,inactive
Oc1cc2c(cc1O)CN(C(=S)NCCc1ccc(Cl)cc1)CCC2,-14.3% (inactive),–
O=C(/C=C/c1ccc(O)c(O)c1)OCCc1ccccc1,-14.3% (inactive),–
NC[C@H]1O[C@@H](n2cnc3c(N)ncnc32)[C@H](O)[C@@H]1O,1.53% (inactive),–
NC(=S)c1ccc[n+]([C@@H]2O[C@@H](COP(=O)([O-])OP(=O)(O)OC[C@H]3O[C@@H](n4cnc5c(N)ncnc54)[C@H](OP(=O)(O)O)[C@@H]3O)C(O)C2O)c1 (some centres not stated),26.4% (inactive),–
CN1CC(=O)N/C1=N/C(=O)Nc1cccc(Cl)c1,3.33% (inactive),–
COc1cccc(OC)c1OCCNCC1COc2ccccc2O1 (configuration not stated),-9.45% (inactive),–
CN(C)C(N)=NCCC[C@H](N)C(=O)O,8.01% (inactive),–
CCCN(CC1CC1)c1nc(C)nc(Nc2c(Cl)cc(Cl)cc2Cl)c1Cl,-3.87% (inactive),–
CSc1ccccc1N1CCN(CCCCCC(=O)NC2CCCc3ccccc32)CC1 (configuration not stated),0.81% (inactive),–
Cc1cc(NC(=O)Nc2ccc3c(ccn3C)c2)sn1,-3.87% (inactive),–
Nc1nc(Cl)nc2c1ncn2[C@@H]1O[C@H](CO)[C@@H](O)[C@H]1O,-0.27% (inactive),–
